# Measurements published in PubChem BioAssay (NCI).
# This is part of a sample that, as a whole, favours compounds with a hit. Of some 83,000 tested, about 20% had one in any assay.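 How to read the values: 0–100, growth inhibition (40 = 60% inhibited); 0, no net growth; -100 to 0, cell death (-40 = 40% of starting cells died; -100 = all dead).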 Values without a mark were called inactive. Calls of active or inactive are those of the source. How the source made its calls: active means growth percent below 10; inactive means the rest.
# What was measured:
# Experiment in all cases: NCI-60 one-dose screen, 48 h (100 = growth as untreated, 0 = no growth, -100 = all killed)
# Details in all cases: 10 µM unless noted
# [1] = test system: SR leukemia
# [2] = test system: RPMI-8226 leukemia
# [3] = test system: OVCAR-8 ovarian
# [4] = test system: OVCAR-5 ovarian
# [5] = test system: OVCAR-4 ovarian
# [6] = test system: SK-OV-3 ovarian
# [7] = test system: IGROV1 ovarian
# [8] = test system: OVCAR-3 ovarian
# [9] = test system: HS 578T breast
# [10] = test system: NCI/ADR-RES ovarian
SMILES,growth [1],growth [2],growth [3],growth [4],growth [5],growth [6],growth [7],growth [8],growth [9],growth [10]
NC(=NCCCOc1ccc(Cl)cc1)Nc1ccc(Cl)cc1,4.92% (active),15.1%,60.4%,30.5%,26.4%,69.2%,8.71% (active),54.3%,41.5%,53.1%
Nc1n[nH]c2ccc([C@@H]3Nc4ccc5cn[nH]c5c4[C@H]4C5CCC(C5)[C@@H]34)cc12 (stereo partly drawn),14.3%,40.3%,35.5%,40.3%,35.2%,37.7%,22.1%,-5.18% (active),21.2%,20.7%
Cc1cc(Nc2ccc(C)c(Cl)c2)n2nc(C(F)(F)F)nc2n1,60.6%,51.6%,30.8%,55.4%,-62.7% (active),-50.5% (active),15.1%,15.2%,28.7%,
OCCNc1nccc(N2CCN(c3ccnc4cc(Cl)ccc34)CC2)n1,17.4%,89.3%,94.6%,102%,77.5%,85.2%,55.7%,81.1%,92.1%,
CCN1CCC2(CC1)NC(=O)c1c(c3ccc(Cl)c(Cl)c3n1C)C2C#N (stereo not drawn),26.5%,16.6%,76.9%,74.3%,63.8%,87.6%,55.8%,56.2%,53.8%,63.4%
COc1ccc(O)c(N=Nc2nccs2)c1,13.4%,25.3%,52.1%,120%,37.1%,85.2%,70.2%,39.9%,103%,53.6%
COc1ccc2cc(-c3nn(-c4ccc(C(=O)O)cc4)cc3CO)ccc2c1,90.8%,95.1%,101%,100%,106%,107%,99.2%,93.5%,97.3%,99.8%
CN1CCN(c2ccc(Nc3c4ccccc4nc4ccccc34)cc2)CC1,103%,121%,100%,102%,103%,112%,111%,110%,117%,
C=C1C(=O)O[C@H]2[C@H]1CC/C(COC(=O)c1cc3cc(OC)ccc3[nH]1)=C\CC[C@@]1(C)O[C@@H]21,-21.1% (active),-20.3% (active),-66.9% (active),-58.6% (active),-81.5% (active),50.6%,-77.1% (active),-97.4% (active),-3.89% (active),-0.39% (active)
CCNC(=O)Oc1ccc(/C(=C(\C)c2ccc(Cl)cc2)c2ccc(OCCN(CC)CC)cc2)cc1,-26.8% (active),-11.4% (active),64.8%,85.9%,40.5%,61.5%,49.2%,53.9%,47.1%,57.3%
CN(C)CCCNc1c2ccccc2nc2ccccc12,86.9%,100%,92%,97.9%,87.4%,95.8%,97.5%,103%,75.7%,
COc1cc2c(cc1-c1c(C)noc1C)ncc1nc(C3CCOCC3)n([C@@H](C)COC(F)F)c12,28.5%,18.4%,45%,65.2%,46.4%,2.74% (active),67%,42.3%,8.31% (active),50.6%
N=C(N)c1ccc(-c2ccc(-c3ccc4ccccc4c3)s2)s1,-37.2% (active),-18.3% (active),3.43% (active),-0.924% (active),-21.3% (active),95.7%,5.62% (active),-76.1% (active),91.6%,-42% (active)
Cn1cccc1-c1nc2c3c(ccc2[nH]1)C(=O)c1ccccc1C3=O,27.1%,61.5%,85.8%,90.4%,46.5%,118%,79.1%,95%,115%,81.8%
C#CCOc1ccc2ncnc(N3CCC(NC(=O)CCl)CC3)c2c1,62.6% [8.25 µM],44.4% [8.25 µM],76.3% [8.25 µM],100% [8.25 µM],36.5% [8.25 µM],69.6% [8.25 µM],51.4% [8.25 µM],68.2% [8.25 µM],46.7% [8.25 µM],88.2% [8.25 µM]
CCOc1ccc(C(C)=O)cc1NC(=O)c1cccc(-c2nnn(CC)n2)c1,10.2%,22.4%,34.2%,66.5%,48%,23.8%,52.3%,7.08% (active),25.4%,25.2%
O=C1c2cc3c(cc2-c2c1c1ccc(F)cc1c(=O)n2C[C@H](O)[C@H](O)[C@H](O)CO)OCO3,-8.53% (active),-12.9% (active),-3.45% (active),-20.6% (active),5.07% (active),-30.3% (active),7.16% (active),-17% (active),-8.24% (active),-23.8% (active)
Cc1ccc(NC(=O)C2CCC(CN3CCN(C)CC3)CC2)cc1Nc1nccc(-c2cccnc2)n1 (stereo not drawn),90.9%,96.6%,111%,92%,108%,110%,110%,103%,85.1%,97.5%
CN1CCN(CCCOc2cccc3nc(Nc4ccc(Cl)c(F)c4)ccc23)CC1,-16% (active),23.9%,85%,58.6%,65.4%,82.7%,65.7%,69.9%,52.7%,49.7%
Cc1cc(N2CCN(c3ccnc4cc(Cl)ccc34)CC2)nc(NC2CCCCC2)n1,-24% (active),-37.5% (active),60.3%,66.8%,33.2%,56.3%,18.6%,38.2%,57.9%,
CCOC(=O)c1csc(NC(=O)COc2cccc(/C=C3\CSc4ccccc4C3=O)c2)n1,-86.4% (active),-71.2% (active),20.3%,56.4%,83.6%,35%,1.28% (active),-25.7% (active),-11% (active),44.1%
CCOc1cc2c(cc1OCC)C(c1cc(OC)c(O)cc1Cl)NCC2 (stereo not drawn),98.7%,94%,90.8%,85.9%,89.2%,103%,90.5%,98.6%,106%,
CCCCCCN(CCCCCC)CCC(O)c1ccc2ccccc2c1 (stereo not drawn),0.428% (active),7.65% (active),73.4%,69.5%,45.7%,83.5%,59.6%,69.7%,69.1%,58%
C(=N/Nc1ncc(-c2cc3cc(-c4ccccc4)ccc3o2)s1)/c1cccs1,79%,70.4%,99.5%,93.9%,89.6%,113%,102%,97.1%,107%,101%
C#CCOc1ccc2ncnc(N3CCN(C(=O)CCl)CC3)c2c1,33.4% [8.25 µM],92.9% [8.25 µM],72.2% [8.25 µM],93.3% [8.25 µM],63.8% [8.25 µM],68.6% [8.25 µM],-30.9% [8.25 µM] (active),78.7% [8.25 µM],94.6% [8.25 µM],98.5% [8.25 µM]
CCc1nnc(CNc2ccc(Cl)cc2)o1,88.6%,103%,109%,95.6%,99.2%,88.5%,105%,99.9%,102%,97.8%
COc1ccc(Nc2cc(C)nc(N3CCN(c4ccnc5cc(Cl)ccc45)CC3)n2)cc1,-4.15% (active),16.2%,53.6%,73.4%,36.6%,51%,-11% (active),6.63% (active),71.1%,
